Bioassay records (PubChem)
In the library only some 11% were active in any assay of this set; here they are far more common.
ALDH1A1 inh: blocks purified human ALDH1A1 activity. P00352. Purified ALDH1A1, NADH fluorescence, propionaldehyde substrate. Potency, µM (doses to about 75.3 µM), inactives show top-dose activity, negative = inhibition, usual class: inhibitors. 220,000 tested, 7.3% active. AID 1030;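 also: potency is read from the fitted curve at half-maximal effect; plate controls were no enzyme wells and a reference inhibitor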
Target sequence (P00352 whole entry, looked up): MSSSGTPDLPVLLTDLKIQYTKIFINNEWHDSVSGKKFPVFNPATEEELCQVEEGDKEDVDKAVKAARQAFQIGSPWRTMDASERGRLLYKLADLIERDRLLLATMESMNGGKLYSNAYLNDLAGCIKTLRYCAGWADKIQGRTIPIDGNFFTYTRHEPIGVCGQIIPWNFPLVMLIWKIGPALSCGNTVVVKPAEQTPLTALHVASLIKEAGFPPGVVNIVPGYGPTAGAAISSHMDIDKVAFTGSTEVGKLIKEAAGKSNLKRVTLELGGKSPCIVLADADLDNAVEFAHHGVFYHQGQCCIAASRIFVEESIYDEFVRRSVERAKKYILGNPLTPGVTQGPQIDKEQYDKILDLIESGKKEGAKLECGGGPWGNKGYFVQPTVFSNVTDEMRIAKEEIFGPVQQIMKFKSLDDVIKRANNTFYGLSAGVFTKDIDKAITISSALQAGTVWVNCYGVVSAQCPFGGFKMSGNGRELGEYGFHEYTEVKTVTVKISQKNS
HPGD block: blocks human HPGD enzyme activity; Potency, µM, without a hit: top-dose activity change, negative = inhibition, usual class: inhibitors; 150,000 tested, 4.3% active; purified HPGD, NADH fluorescence kinetic, PGE2 substrate; also: potency is read from the fitted curve at half-maximal effect; % is scaled to controls: 0 for no effect and ±100 for the full control effect
Target sequence (P15428 whole entry, looked up): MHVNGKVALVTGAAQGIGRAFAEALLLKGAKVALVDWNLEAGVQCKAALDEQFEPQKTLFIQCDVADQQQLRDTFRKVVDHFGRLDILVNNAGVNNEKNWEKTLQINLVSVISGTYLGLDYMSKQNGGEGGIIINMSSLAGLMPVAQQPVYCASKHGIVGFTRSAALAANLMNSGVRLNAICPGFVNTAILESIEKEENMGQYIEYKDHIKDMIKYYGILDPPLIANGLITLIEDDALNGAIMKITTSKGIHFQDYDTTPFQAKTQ
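NADH formation kinetics: reaction with 30 uM PGE2 and 1 mM NAD+ (final), 20 nM enzyme, Tris-HCl pH 8 with Tween 20, after 15 min compound preincubation at room temperature. Fluorescence change, last versus first of five reads.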
HttQ103 aggreg: mutant huntingtin aggregation inhibition. PC12 HttQ103-GFP aggregates, Acumen cytometry, 40 h. Potency, µM (doses to about 46.1 µM), for the others: top-dose activity change, negative = inhibition, hits mostly inhibitors. 220,000 tested, 1.1% active; active = well fitted curve in the direction sought with a large enough effect; inconclusive = small, poorly fitted or top-dose-only effect, or another doubt; inactive = no such curve, though single readings can be large; an effect the other way counts as inactive or inconclusive; also: potency is read from the fitted curve at half-maximal effect; % is scaled to controls: 0 for no effect and ±100 for the full control effect; nearly all actives have a fitted effect of over 60% in size
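Quantitative HTS on tebufenozide-induced (100 nM) PC12 cells stably expressing polyQ103 Huntingtin exon 1–GFP. Reduction of bright GFP aggregates, detected by laser scanning cytometry after lysis, identified actives across the titration.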
HTT cytoprotect: protects HTT-Q103 PC12 cells, measured by ATP. AID 1471. 230,000 tested, 0.14% active. PC12 HTT-Q103 induced, cytoprotection, ATP luminescence, 40 h. Potency, µM (top dose mostly 56.4 µM), without a hit: cytoprotection (ATP increase), usual class: activators; active = well fitted curve in the direction sought with a large enough effect; inconclusive = small, poorly fitted or top-dose-only effect, or another doubt; inactive = no such curve, though single readings can be large; an effect the other way counts as inactive or inconclusive; also: potency is read from the fitted curve at half-maximal effect; % of control where 0% means no effect; nearly all actives have a fitted effect of over 45% in size
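Compounds added alongside 100 nM tebufenozide, which induces toxic Q103 huntingtin exon 1-GFP in stable PC12 cells; surviving cells quantified by luminescent ATP measurement. Medium: phenol red-free DMEM, 5% equine and 5% calf serum.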
RGS12 GoLoco inh: blocks human Gai1 binding to RGS12 GoLoco peptide, red readout | Potency, µM (doses to about 61.6 µM), for the others: at the top dose activity, negative = inhibition, actives largely listed as inhibitors | Gai1:RGS12 GoLoco peptide FP, rhodamine, 10 min | AID 880 | P63096 | 230,000 tested, 0.44% active; active = well fitted inhibition curve with a large enough effect, not every such curve was filed as active; inactive = no such curve, though single readings can be large or run the other way; also: potency is read from the fitted curve at half-maximal effect; % is scaled to controls: 0 for no effect and ±100 for the full control effect; nearly all actives have a fitted effect of over 30% in size
PNC inhibitor: inhibitors of perinucleolar compartment assembly. AID 2417. 140,000 tested, 3.1% active. PC3M PTB-GFP, PNC prevalence imaging, 16 h; hits give low values. activity change (PNC), negative = inhibition, % at 10 µM;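 active = readout at or below -70, meaning at least 70% loss of cells showing the perinucleolar compartment, a nuclear body marking cancer cells; inconclusive = readout between -30 and a set limit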;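 also: plate controls were DMSO wells for no effect and camptothecin positive control wells for full effect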
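PC3M cells stably expressing PTB-GFP, 750–1000 cells/well, treated 16 h at 37 °C with compound (23 nl of library stock), in duplicate. After paraformaldehyde fixation and Hoechst stain, imaged at 20x; PNC prevalence scored by image analysis.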
Starred values were filed as active, the others as inactive; [ ] = remark or other dose. Unless noted, calls follow the shape of the dose curve; as a rule, active = well fitted inhibition curve with a large enough effect (not every such curve was filed as active); inconclusive = small, poorly fitted or top-dose-only effect, or another doubt; inactive = no such curve, though single readings can be large or run the other way.

Screening COc1ccc(OCC2CN3C(CCC(C)C3c3ccc(Br)cc3)C(=O)O2)cc1 (stereo not given) returned ALDH1A1 inh 6.4%[13.5 µM] and HTT cytoprotect -13.0%[10 µM].
`CN(C)c1ccc(-c2nc(N3CCNCC3)c3ccccc3n2)cc1` gave ALDH1A1 inh -14.7%, HPGD block -17.8%, HTT cytoprotect -76.0% and RGS12 GoLoco inh -5.6%.
COc1cc(OC)cc(C(=O)NCC(=O)OCC(=O)C(C)(C)C)c1 was read as ALDH1A1 inh 4.7%, HPGD block -16.1%, HttQ103 aggreg 16.8%, HTT cytoprotect 26.2%[10 µM], RGS12 GoLoco inh 2.5% and PNC inhibitor 29.2.
`Nc1ncnc2c1ncn2[C@@H]1O[C@H](C(=O)NC2CC2)[C@@H](O)[C@H]1O` gave ALDH1A1 inh 3.5%, HTT cytoprotect 14.0% and RGS12 GoLoco inh 2.1%.
O=C(C[N+]1(CC#Cc2ccccc2)CCCCC1)c1ccccc1 was read as ALDH1A1 inh 8.91µM*, HttQ103 aggreg inconclusive, HTT cytoprotect -31.5% and RGS12 GoLoco inh 62.7%.
For COc1cc(Cl)cc(C(=O)O)c1OCC(=O)O the results were ALDH1A1 inh 4.4%, HttQ103 aggreg -22.2%[9.22 µM], HTT cytoprotect 14.2%[10 µM] and RGS12 GoLoco inh 6.0%.
CCN(CC)C(=O)c1cc(-c2ccccc2OC)on1 was read as ALDH1A1 inh 14.1µM*, HPGD block inconclusive, HttQ103 aggreg -16.2%, HTT cytoprotect -0.4%, RGS12 GoLoco inh 3.6% and PNC inhibitor -3.2.
For CCC(=O)Nc1ccccc1Nc1cc(C#N)c(C#N)cc1[N+](=O)[O-] the results were ALDH1A1 inh 3.8%, HPGD block -5.9%, HttQ103 aggreg -15.1%, HTT cytoprotect -22.5%, RGS12 GoLoco inh 8.3% and PNC inhibitor 11.1.
CCOC(=O)C1CCN(C(=O)c2ccc(Br)o2)CC1 was read as ALDH1A1 inh 3.16µM*, HPGD block -12.6%, HttQ103 aggreg -26.7%, HTT cytoprotect 4.3%, RGS12 GoLoco inh -4.6% and PNC inhibitor -5.7.
`O=C(O)CSc1nc2ccccc2c(=O)[nH]1` gave ALDH1A1 inh 2.1%, HPGD block -17.8%, HttQ103 aggreg 2.9%, HTT cytoprotect 8.8%, RGS12 GoLoco inh 1.5% and PNC inhibitor -29.4.
O=C(O)[C@H]1[C@H]2C[C@H]3c4[nH]c5ccccc5c4CCN3C[C@@H]2CC[C@@H]1O was read as ALDH1A1 inh 1.4%, HPGD block -25.5%, HTT cytoprotect -33.0%[1.9 µM] and RGS12 GoLoco inh -3.0%.
Screening Cc1ccc2oc3c(c(=O)c2c1)C(c1ccc(F)cc1)N(CCCN1CCOCC1)C3=O (stereo not given) returned ALDH1A1 inh 3.55µM*, HPGD block -25.4%, HttQ103 aggreg inconclusive, HTT cytoprotect -31.6%, RGS12 GoLoco inh -3.5% and PNC inhibitor -24.9.
For c1ccc(COCCCc2cnc[nH]2)cc1 the results were ALDH1A1 inh -14.1%, HPGD block -2.0%, HTT cytoprotect -2.0% and RGS12 GoLoco inh -14.6%.
COCCn1c(=O)c(-c2ccccc2)nc2cnc(Nc3ccccc3)nc21 was read as ALDH1A1 inh 2.1%, HPGD block -3.1%, HTT cytoprotect -59.3% and RGS12 GoLoco inh 1.9%.
`CCC(C)c1ccc(O)c(NC(=O)c2cccnc2)c1` (stereo not given) gave ALDH1A1 inh 11.2µM*, HPGD block -9.6%, HttQ103 aggreg -23.3%, HTT cytoprotect -5.6%, RGS12 GoLoco inh -1.6% and PNC inhibitor -11.2.
`C/C(=N/N=C/c1ccc(N(C)C)cc1)c1ccccc1` gave ALDH1A1 inh 25.1µM*, HPGD block -15.5%, HttQ103 aggreg -4.7%, RGS12 GoLoco inh 7.2% and PNC inhibitor 23.9.
C/C=C/c1ccc(OCCCNC2CCCC2)c(OC)c1 was read as ALDH1A1 inh 28.2µM*, HPGD block -5.6%, HttQ103 aggreg 7.0%, HTT cytoprotect 2.0%, RGS12 GoLoco inh -5.0% and PNC inhibitor inconclusive.
Screening Cc1ccc(C(NC(=O)N2CC(C)OC(C)C2)C(Cl)Cl)cc1F (stereo not given) returned ALDH1A1 inh 10µM*, HPGD block -7.5%, HttQ103 aggreg inconclusive, HTT cytoprotect 0.7%[10 µM], RGS12 GoLoco inh -9.4% and PNC inhibitor inconclusive.
`O=C(COC(=O)c1ccc([N+](=O)[O-])o1)Nc1cccc(S(=O)(=O)N2CCCCC2)c1` gave ALDH1A1 inh 11.2µM*, HttQ103 aggreg 9.1%, HTT cytoprotect -50.3% and RGS12 GoLoco inh 10.9%.
Screening Cc1ccccc1OCC(O)Cn1c(SC(C)C)nc2c1c(=O)[nH]c(=O)n2C (stereo not given) returned ALDH1A1 inh 7.08µM*, HPGD block 14.1µM*, HttQ103 aggreg -6.3%, HTT cytoprotect -10.2%, RGS12 GoLoco inh -23.6% and PNC inhibitor inconclusive.
Screening Cc1cccn2c(=O)c(/C=C(\C#N)S(=O)(=O)c3ccccc3)c(N3CCC(C(N)=O)CC3)nc12 returned ALDH1A1 inh inconclusive, HPGD block 28.2µM*, HttQ103 aggreg 0.4%, HTT cytoprotect -6.6%, RGS12 GoLoco inh 1.2% and PNC inhibitor 21.5.
CN(C)c1ncc2nc(CCc3ccccc3)c(=O)n(-c3ccccc3)c2n1 was read as ALDH1A1 inh inconclusive, HPGD block inconclusive, HTT cytoprotect -19.0% and RGS12 GoLoco inh 82.1%.
O=C1C2CC=C(Cl)CC2C(=O)N1CCC[n+]1ccccc1 (stereo not given) was read as ALDH1A1 inh 7.2%, HPGD block -1.3%, HttQ103 aggreg 5.7%, HTT cytoprotect 23.0%, RGS12 GoLoco inh 6.0% and PNC inhibitor -21.2.
`Cc1ccc(-c2cc(-c3cccc(F)c3)n[nH]2)c(O)c1` gave ALDH1A1 inh 12.1%, HPGD block -17.4%, HttQ103 aggreg 0.1%, HTT cytoprotect -16.8%, RGS12 GoLoco inh 6.1% and PNC inhibitor -27.6.
Cc1nc(C)c(C(=O)N/N=C/c2c[nH]c3ccccc23)s1 was read as ALDH1A1 inh inconclusive, HPGD block inconclusive, HttQ103 aggreg 13.0%, HTT cytoprotect -0.7%, RGS12 GoLoco inh 7.0% and PNC inhibitor -87.0*.
CCOC(=O)c1cnc(SCC(=O)Nc2sc(C)c(C)c2C#N)nc1N was read as ALDH1A1 inh 31.6µM*, HPGD block -6.4%, HttQ103 aggreg 14.7%, HTT cytoprotect -11.5%[10 µM], RGS12 GoLoco inh -2.1% and PNC inhibitor 26.3.
`CCN(CC)S(=O)(=O)c1ccc2c(c1)nc(SCC(=O)N1CCCCCC1)n2-c1ccc(OC)cc1` gave ALDH1A1 inh -2.5%, HPGD block -11.3%, HttQ103 aggreg -5.8%, HTT cytoprotect -19.3%, RGS12 GoLoco inh 9.6% and PNC inhibitor -6.1.
Screening CC(=O)N1N=C(c2ccncc2)CC1c1ccccc1O (stereo not given) returned ALDH1A1 inh -6.0%, HttQ103 aggreg -8.3%[9.22 µM], HTT cytoprotect -6.5%[10 µM] and RGS12 GoLoco inh 18.4%.
